Most compounds without a hit are left out; they make up all but 1.6% or so of the library.
KCNQ2 inh: rat KCNQ2 potassium channel inhibitors, primary screen, cell-based, CHO-K1, FluxOR thallium flux, B-score; AID 2156, 2009; 20 min; active compounds read low; Potassium voltage-gated channel subfamily KQT member 2 (Rattus norvegicus), O88943; 310,000 compounds, 1.1% hits; B-score at 10 µM;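 active = fluorescence ratio B-score at most minus 3 library SDs, with starting brightness B-score within 2 library SDs, cut at about -5.5 in these data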
KCNQ2 enhance: potentiators of rat KCNQ2 potassium channel; Potassium voltage-gated channel subfamily KQT member 2 (Rattus norvegicus), O88943; CHO-K1 KCNQ2, FluxOR thallium flux fluorescence; active compounds read high; B-score at 10 µM; 310,000 compounds, 0.54% hits;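 active = fluorescence ratio B-score at least 3 SD of library B-scores, with initial fluorescence B-score within 3 of them, cut at about 5.3 in these data; same plate scores as AID 2156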;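 also: B-score of peak minus minimum over baseline fluorescence ratio after K+ and Tl+ stimulus; positive B-score means potentiation of KCNQ2 with more thallium influx and brighter signal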
Large screens that a line does not name were inactive.

CN1CCN(c2nc(-c3cccnc3)nc3ccccc23)CC1	none
CNC(=S)N(Cc1ccccc1)Cc1cccnc1	none (no result: KCNQ2 enhance)
COc1ccc([N+](=O)[O-])cc1/C=N/NC(=O)Cc1ccccc1	KCNQ2 enhance 6
COc1cccc(C(=O)Nc2ccccc2C(=O)NCC2CCCO2)c1 (stereo not given)	none (no result: KCNQ2 enhance)
CC(NC(=O)Nc1ccc(Cl)cc1)c1ccccc1 (stereo not given)	none (no result: KCNQ2 enhance)
CC(NC(=O)c1ccccc1Br)c1ccc2c(c1)CCCC2 (stereo not given)	none (no result: KCNQ2 enhance)
Cn1c(N2CCN(C(c3ccccc3)c3ccccc3)CC2)nc2c1c(=O)[nH]c(=O)n2C	none
Cc1ccc(O)c(C(=O)c2cnc(/N=C(\N)N(C)C)nc2)c1	none
Cc1cc(Nc2ccc(Cl)cc2)nc(NCc2ccccc2)n1	none (no result: KCNQ2 enhance)
CCN(CC)CCOc1ccc(Br)cc1	none (no result: KCNQ2 enhance)
Cc1cc(C)nc(NNC(=O)c2ccccc2O)n1	none
CCOC(=O)CSc1nc2ccccc2c(=O)n1C1CCCC1	KCNQ2 inh -5.8
COc1ccc(NC(=O)CSc2nnc(-c3ccncc3)o2)c([N+](=O)[O-])c1	none
CN(/N=C/c1cccc(Br)c1)C1=NS(=O)(=O)c2ccccc21	none
FC(F)(F)c1ccc(C2[C@H]3CN(Cc4cccnc4)[C@H](c4ccccc4)C34CC2(c2cccnc2)C4)cc1 (stereo not given in full)	KCNQ2 inh -7.17
O=C(C1CC1)N1CCc2cc(S(=O)(=O)NCc3ccccc3)ccc21	none (no result: KCNQ2 enhance)
CCOC(=O)N1CCN(CCC(=O)Nc2ccc(C)cc2)CC1	none
CC1=NN(c2ccc(Cl)c(C(=O)O)c2)C(=O)/C1=C\c1ccc(-c2ccc(C(=O)O)cc2)o1	none
Cc1ccccc1-c1nc(C(=O)NCC2CCCO2)cc2c1[nH]c1ccccc12 (stereo not given)	none (no result: KCNQ2 enhance)
CCCOCc1ccc(O)c2ncccc12	none
CCc1nnc(NC(=O)c2cc(-c3cccnc3)nc3ccccc23)s1	none
CCC(C)(CC(=O)Nc1nccs1)c1ccccc1 (stereo not given)	none
O=S(=O)(NCc1ccccc1)c1ccc(NC(=S)NCc2ccco2)cc1	none
Oc1c(Cl)cc(Cl)cc1CNc1ccccn1	none (no result: KCNQ2 enhance)
COc1cc(C2C(C#N)=C(N)N(c3ccc(F)cc3)C3=C2S(=O)(=O)CC3)ccc1O (stereo not given)	none (no result: KCNQ2 enhance)
CC(=O)c1ccc(NC(=O)COC(=O)c2ccccc2Nc2ccccc2)cc1	none (no result: KCNQ2 enhance)
CCn1c(N2CCN(S(=O)(=O)c3ccccc3C(F)(F)F)CC2)nc2ccccc21	none (no result: KCNQ2 enhance)
CCCN(CCC)C(=O)Cn1c(=O)c2ccccc2n2c(=S)sc(-c3ccccc3C)c12	KCNQ2 inh -6.78
Cn1nc(C(=O)Nc2ccccc2N2CCCC2)c2ccccc2c1=O	KCNQ2 inh -5.64
COc1ccc(N(CC(=O)NCCSCc2cccc(Cl)c2)S(C)(=O)=O)cc1Cl	none
C=CCn1c(CSCc2ccccc2)nnc1SCC(=O)NCc1ccccc1	KCNQ2 inh -5.5
CC(=O)N(CC(=O)O)c1ccccc1	none
Cc1ccc(NC(=O)CSc2nnc(CSc3nc(C)cc(C)n3)n2Cc2ccco2)c(C)c1	KCNQ2 inh -6.7
COc1ccc(-c2cc(C(=O)N3CCCCC3)c3ccccc3n2)cc1	none (no result: KCNQ2 enhance)
CN(C(=O)CC(NC(=O)c1ccccc1Cl)c1ccccc1)c1ccccc1 (stereo not given)	KCNQ2 inh -5.66
CN1CCN(C2Cc3cc(Cl)ccc3Sc3cc(F)ccc32)CC1 (stereo not given)	KCNQ2 inh -6.89
C=CCn1c(C)cc(C(=O)CSc2nc3ccccc3[nH]2)c1C	KCNQ2 inh -7.5
C/C(=N\Nc1nc2ccc(Cl)cc2o1)c1ccccc1	none (no result: KCNQ2 enhance)
COc1ccccc1CNn1c(-c2cccc(C)c2)nc2ccccc2c1=O	KCNQ2 inh -7.6
CCN(CC)CC#CCC(O)(c1ccccc1)c1ccccc1	none (no result: KCNQ2 enhance)
Cc1cc(C)nc(Sc2ncnc(N)c2[N+](=O)[O-])n1	none (no result: KCNQ2 enhance)
Cc1csc(NC(=O)CS(=O)(=O)Cc2ccccc2)n1	none (no result: KCNQ2 enhance)
CCOc1cc(CNCCSc2nnnn2C)cc(Br)c1OCc1ccccc1F	none
O=C(N/N=C/c1ccccn1)c1cc(-c2ccc(Cl)cc2)nc2ccccc12	KCNQ2 enhance 9.6
CC(C)CCn1c(O)c(N=NC(=O)c2ccco2)c2ccccc21	none (no result: KCNQ2 enhance)
O=C(NC(=S)Nc1ccccc1N1CCCCC1)c1ccco1	none
COc1ccc(CCNC(=O)CSc2cccc3cccnc23)cc1OC	KCNQ2 inh -6.3
CCN(CC)CCOC(=O)c1ccc(NC(=O)CCCN2C(=O)/C(=C/c3cccs3)SC2=S)cc1	none (no result: KCNQ2 enhance)
COc1ccc(C(=O)Nc2cccc3c2CCCC3)cc1OC	none (no result: KCNQ2 enhance)
COCC(C)NS(=O)(=O)c1ccc(C(=O)NC(Cc2ccccc2)c2ccccc2)cc1 (stereo not given)	KCNQ2 inh -7.8
O=S(=O)(c1ccc(Cl)cc1)N1CCCC1c1nc(-c2cccc(Cl)c2)no1 (stereo not given)	KCNQ2 inh -5.9
Cc1occc1C(=O)N1CCN(C(c2ccccc2)c2ccccc2)CC1	KCNQ2 inh -6.4
Cc1ccccc1Oc1cccc(C(=O)/C(C#N)=C/N(C)C)c1	none
COc1ccc(NC(=O)CCNS(=O)(=O)c2cc(Br)cnc2N)c(OC)c1	none
C=CCc1ccc(OCCn2cccc2C=O)c(OC)c1	KCNQ2 enhance 7.61
Cc1onc(-c2ccccc2)c1C(=O)NC(=S)Nc1sc2c(c1C#N)CCC(C)C2 (stereo not given)	KCNQ2 enhance 10
COc1ccc(-n2c(COc3ccc4ccccc4c3)nnc2SCC(=O)NCc2ccco2)cc1	none
C=CCn1c(-c2cc3cccc(OC)c3o2)n[nH]c1=S	none
Cc1ccccc1OCC(O)CN1C(=O)c2ccccc2C1=O (stereo not given)	none (no result: KCNQ2 enhance)
Cc1c(Cl)cccc1NC(=O)CS(=O)(=O)c1ccccc1	none (no result: KCNQ2 enhance)
Cc1ccc(NC(=O)C(=O)NCCN2CCN(S(C)(=O)=O)CC2)cc1C	none (no result: KCNQ2 enhance)
CC#C[C@]1(O)CC[C@H]2[C@@H]3CCC4=CC(=O)CCC4=C3[C@@H](c3ccc(N(C)C)cc3)C[C@@]21C	KCNQ2 inh -5.9
Cc1ccc(S[C@@H](CCN2CC[C@H](NC(=O)OCc3ccccc3)CCC2=O)c2ccccc2)cc1	KCNQ2 inh -6.89
CCCCN(C)CC(O)Cn1cc(/C=C/C(=O)c2cccs2)c2ccccc21 (stereo not given)	none (no result: KCNQ2 enhance)
CC(C)Sc1nc2[nH]ncc2c(=O)[nH]1	none
COc1cc(NC(=O)c2cccs2)cc(OC)c1	KCNQ2 enhance 6.61
COc1ccc(C(=O)Nn2c(SCc3cccc([N+](=O)[O-])c3)nc3ccccc3c2=O)cc1	none (no result: KCNQ2 enhance)

Assay outcomes (PubChem)
